Screen size: about 58,000 sequences; about 4,000 (6.9%) were called active. The calls are words filed in the database; no cut-off is given here. The list is a sample of the results. Potency and affinity values are given separately.

In the assay the test system is HCT-15.
Usually GI50 stands for the concentration at which growth is held to half of that of the control. “cis-Bis[[(trimethylsilyl)methyl]amino]tetrachloroplatinum(IV), CHEMBL2146191” displayed a GI50 of 3.42 µM. “[Bis(aminomethyl)tetramethylenesilane]dichloropaltinum(II), CHEMBL2146205” showed a GI50 of 20.5 µM.

“[Bis(aminomethyl)dimethylsilane]tetrachloroplatinum(IV), CHEMBL2146190” had a GI50 of 8.45 µM. In the case of CISPLATIN, CHEMBL11359, growth was halved (GI50) at 7.21 µM. In turn, “[Bis(aminomethyl)dimethylsilane]dichloroplatinum (II), CHEMBL2146201” yielded a concentration for 50% growth inhibition (GI50) of 27.5 µM.

Take “[Bis(aminomethyl)tetramethylenesilane]tetrachloropaltinum(IV), CHEMBL2146189”: the GI50 turned out to be 3.62 µM. As for “mu-(1,7-nanodiamine-N,N')bis-(cis-aminedichloroplatimum (II)), CHEMBL2146215”, the figure is 37.1 µM; as for “[Bis(aminomethyl)pentamethylenesilane]dichloropaltinum(II), CHEMBL2146202”, 5.21 µM.

“[Bis(aminomethyl)diethylsilane]tetrachloroplatinum(IV), CHEMBL2146203” displayed a 50% growth inhibitory concentration (GI50) of 2.45 µM. In turn, “[Bis(aminomethyl)pentamethylenesilane]tetrachloropaltinum(IV), CHEMBL2146204” yielded a 50% growth inhibitory concentration (GI50) of 0.953 µM. Turning to “[Bis(aminomethyl)ethylmethylsilane]tetrachloroplatinum(IV), CHEMBL2146192”, the GI50 is 3.5 µM.
